An excerpt weighted towards active compounds, which were near 11% of everything screened.
JMJD2A Tudor: blocks the human JMJD2A Tudor domain. O75164. AlphaScreen JMJD2A-Tudor / H3K4me3 peptide binding. Potency, µM (series often up to 114 µM), for inactives: at the top dose activity change, negative = inhibition, most hits filed as inhibitors. 4.4% of 390,000 active. AID 504339; note: potency is the fitted concentration of half-maximal effect; % is set by controls: 0 for no effect and ±100 for the full control effect; nearly all actives have a fitted effect of over 50% in size
G9a block: G9a (human) methyltransferase inhibition | Potency, µM (titrated, usually from 102 µM), without a hit: top-dose activity, negative = inhibition, most hits filed as inhibitors | 8.8% of 350,000 active | AID 504332 | Q96KQ7 | G9a H3K9 monomethylation, AlphaScreen, 2 h; note: potency is the fitted concentration of half-maximal effect; % is set by controls: 0 for no effect and ±100 for the full control effect; nearly all actives have a fitted effect of over 75% in size
Target sequence (Q96KQ7 913-1193 limits assumed): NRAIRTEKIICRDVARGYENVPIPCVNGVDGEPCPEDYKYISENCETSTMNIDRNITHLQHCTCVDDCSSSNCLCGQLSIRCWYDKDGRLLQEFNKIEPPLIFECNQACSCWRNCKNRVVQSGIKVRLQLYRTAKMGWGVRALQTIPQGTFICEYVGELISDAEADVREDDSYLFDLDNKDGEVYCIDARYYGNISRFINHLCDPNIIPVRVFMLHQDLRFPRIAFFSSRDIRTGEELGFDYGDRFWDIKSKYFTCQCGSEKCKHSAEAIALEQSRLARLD
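Quantitative HTS format: methyltransferase activity on a biotin-tagged H3K9 peptide is measured by AlphaScreen, using a rabbit anti-monomethyl-H3K9 antibody with streptavidin donor and anti-IgG acceptor beads. Final levels are 20 nM enzyme, 500 nM peptide, 20 uM SAM; 2 h RT.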
PI5P4Ka inh: inhibitors of human PI5P4K alpha; AID 652105; max response, %; 1.2% of 330,000 active; PI5P4Kalpha enzyme, ADP-Glo luminescence, 60 min; hits give low values; active = max response of -50% or lower; inconclusive = between -30% and -50%; inactive = -30% or higher; note: value at the top dose of about 77 µM; % is set by controls: 0 for no effect and ±100 for the full control effect
Target sequence (P48426 whole entry, looked up): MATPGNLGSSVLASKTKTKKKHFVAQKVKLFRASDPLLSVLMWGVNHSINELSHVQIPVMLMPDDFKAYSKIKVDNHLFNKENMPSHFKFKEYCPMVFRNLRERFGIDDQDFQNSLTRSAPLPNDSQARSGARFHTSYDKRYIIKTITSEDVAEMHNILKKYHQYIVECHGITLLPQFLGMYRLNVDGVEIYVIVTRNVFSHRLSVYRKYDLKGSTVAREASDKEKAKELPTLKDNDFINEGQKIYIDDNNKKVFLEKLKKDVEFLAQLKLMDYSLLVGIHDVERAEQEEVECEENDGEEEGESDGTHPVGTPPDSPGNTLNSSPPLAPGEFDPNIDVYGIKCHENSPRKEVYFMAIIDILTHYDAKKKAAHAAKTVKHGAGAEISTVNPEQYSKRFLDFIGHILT
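Reactions run in 0.038 M HEPES pH 7.4, 0.28 mM EGTA, 0.1% CHAPS and 5% DMSO, with PI5P4Kalpha, substrate, compound and 5 microM ATP final, one hour at room temperature. Readout is ADP-Glo luminescence.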
BAZ2B inh: BAZ2B (human) inhibition | Q9UIF8 | AlphaScreen BAZ2B-H3K14Ac peptide displacement | Potency, µM (titrated, usually from 114 µM), for inactives: at the highest dose activity change, negative = inhibition, actives largely listed as inhibitors | 4.4% of 360,000 active; note: potency is the fitted concentration of half-maximal effect; % is set by controls: 0 for no effect and ±100 for the full control effect; nearly all actives have a fitted effect of over 60% in size
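BAZ2B 50 nM plus b-H3(5-23)K14Ac 50 nM, PBS pH 7.4/0.01% Tween-20, 30 min RT; compound added (max 110 uM), 30 min RT; streptavidin donor/Ni-chelate acceptor beads 10 ug/mL final, 20 min dark; AlphaScreen read.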
HP1b binding inh: inhibitors of HP1-beta chromodomain binding to methylated histone tails; P83916; AlphaScreen HP1-beta / biotin-H3K9me3 peptide binding; Potency, µM (doses to about 114 µM), inactives show at the top dose activity change, negative = inhibition, usual class: inhibitors; 0.56% of 390,000 active; AID 540317; note: potency is the fitted concentration of half-maximal effect; nearly all actives have a fitted effect of over 70% in size
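HP1-beta protein (50 nM final) preincubated 30 min at room temperature with biotinylated H3(1-18)K9me3 peptide (50 nM) in PBS pH 7.4, 0.01% Tween-20, then compound added for 30 min. AlphaScreen streptavidin donor/nickel chelate acceptor beads (10 ug/mL final), 30 min dark, luminescence read.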
L3MBTL1 inh: L3MBTL1 (human) inhibition | Q9Y468 | AlphaScreen L3MBTL1–H3K9me1 peptide binding | Potency, µM (doses to about 57.1 µM), for the others: at the top dose activity, negative = inhibition, hits mostly inhibitors | 0.66% of 230,000 active | AID 485360; note: potency is the fitted concentration of half-maximal effect; % is set by controls: 0 for no effect and ±100 for the full control effect; nearly all actives have a fitted effect of over 60% in size
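L3MBTL1 50 nM + b-AHA-H3(1-15)K9me1 75 nM, 30 min RT; compound added, 30 min RT; streptavidin donor/Ni-chelate acceptor beads 10 ug/mL each final, 30 min RT dark; AlphaScreen read.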
Numbers without * were called inactive; ? = inconclusive; nt = no result shown; [ ] = remark or other dose. Unless noted, calls come from the whole dose curve; as a rule, active = well fitted inhibition curve with a large enough effect; inconclusive = small, poorly fitted or top-dose-only effect; inactive = no such curve, though single readings can be large or run the other way.

SMILES	JMJD2A Tudor	G9a block	PI5P4Ka inh	BAZ2B inh	HP1b binding inh	L3MBTL1 inh
Cc1ccc(OCC(=O)Nc2ccccc2C(=O)OCc2cc(=O)n3ccsc3n2)cc1C	-15.6%	-37.0%[59 µM]	nt	-4.1%	10.3%	nt
Cc1cc(C)cc(-n2cc(C(=O)O)c(=O)cc2C)c1	-5.6%	28.2µM*	0.2	79.4µM*	7.6%	-4.8%
COc1ccc(Br)cc1CN(C)CC(=O)Nc1cccc(S(N)(=O)=O)c1	-6.0%[11.4 µM]	13.3%	-7.0	-18.6%	40.2%	-3.0%
N=C1CCC(=N)c2c1c(O)c1ccccc1c2O	14.1µM*	nt	-71.8*	14.1µM*	20µM*	7.08µM*
COc1ccc(C2(N3CCN(c4cccc(C)c4C)CC3)C(=O)c3ccccc3C2=O)cc1	-21.2%	-33.6%[59 µM]	nt	-16.4%	-11.8%	nt
CCN1c2ccccc2-c2nc(SCC(=O)NCc3ccc(C)cc3)ncc2S1(=O)=O	-1.6%	6.6%[59 µM]	nt	-0.1%	18.4%	nt
COc1ccc(CCn2c(=O)c3ccccc3n(CC(=O)Nc3cccc(C)c3)c2=O)cc1OC	-7.2%	-2.9%[59 µM]	nt	2.1%	27.6%	nt
COc1cc(CNc2ccc(N3CCOCC3)cc2)ccc1OCC(=O)NC(C)(C)C	?	nt	-0.4	-13.6%	-17.3%	-10.1%
Cc1cccc(C)c1Nc1c(-c2ccsc2)nc2cccc(C)n12	-35.5%	?	nt	-21.0%	-9.6%	nt
CN(C)S(=O)(=O)c1cccc(NC(=S)N/N=C/c2ccc(O)c(O)c2O)c1	20µM*	3.16µM*	-97.4*	4.47µM*	?	1.58µM*
O=[N+]([O-])c1ccc(S(=O)(=O)N2CCSC2c2ccco2)cc1 (centres undefined)	?	8.91µM*	-15.6	?	-22.5%	?
CN(Cc1cccnc1)C(=O)CC1C(=O)NCCN1Cc1ccc(-c2ccccc2)cc1 (centres undefined)	-24.5%	50.1µM*	1.9	nt	23.1%	nt
Cc1ccc(S(=O)(=O)NCCOC(=O)Nc2sc(=S)n(C)c2C)cc1	-9.4%	31.6µM*	nt	?	?	nt
CCOc1cc(/C=C2\CN(C)C/C(=C\c3ccc(O)c(OCC)c3)C2=O)ccc1O	56.2µM*	35.5µM*	0.7	44.7µM*	?	nt
CCOC(=O)c1cnc(-n2nc(C)cc2C)nc1Nc1ccc(C)cc1	-22.2%	?	16.5	-8.7%	39.7%	-4.6%
CN1CCC/C1=C/C=C1\SC(=S)NC1=O	-29.7%	10µM*	-19.1	?	-14.7%	-17.8%
CC(=O)NN1C(=O)/C(=C\c2ccc(Br)o2)SC1=S	-25.6%	39.8µM*	-1.6	?	?	?
CNCc1ccc(OCc2ccccc2)c(OC)c1	0.0%[57.1 µM]	?	1.8	8.0%	61.5%	2.8%
CCN(CC)c1ccc(N)cc1	17.8µM*	-4.0%[0.501 µM]	-6.2	31.6µM*	12.6µM*	?
O=C(O)c1c(-c2ccccc2)oc2ccc(OCc3ccc(Cl)c(Cl)c3)cc12	-26.5%	-16.6%[59 µM]	nt	?	?	nt
O=[N+]([O-])c1cccc(-c2cn(-c3ccccc3)c(=S)[nH]2)c1	-28.3%	1.58µM*	-15.5	0.5%	25.7%	nt
CN(C)CCNCc1ccc(OC2CCCC2)cc1	-11.4%	79.4µM*	nt	-28.6%	29.0%	nt
CCOc1ccccc1Nc1nc(-c2sc(NC(=O)c3ccccc3)nc2C)cs1	nt	31.6µM*	nt	?	nt	-9.8%
COc1ccccc1C(=O)Nc1c(C(=O)N(C)c2ccccc2)sc2nc(C)cc(C)c12	2.2%	0.6%[59 µM]	nt	-17.6%	30.4%	nt
O=S(=O)(c1ccc2oc(=S)[nH]c2c1)N1CCOCC1	79.4µM*	1.26µM*	-69.2*	-38.1%	-41.3%	0.7%
SMILES	JMJD2A Tudor	G9a block	PI5P4Ka inh	BAZ2B inh	HP1b binding inh	L3MBTL1 inh
CN1CCN(C(=O)c2ccc(S(=O)(=O)N(C)c3ccccc3)cc2)CC1	nt	nt	-1.6	nt	nt	nt
CCOc1ccccc1NC(=O)c1ccc2c(Cl)c3c(nc2c1)CCC3	-12.3%	-11.9%[59 µM]	nt	-9.9%	26.5%	nt
CCn1c(CNC(=O)C23CC4CC(CC(C4)C2)C3)nnc1SC	-13.1%	6.5%	?	6.0%	18.3%	7.2%
CN(C)c1ccc(NC(=O)Cn2c(SCc3ccccc3F)nc3cccnc32)cc1	-13.9%	3.16µM*	nt	-10.0%	15.7%	nt
CC(Oc1ccc(F)cc1)C(=O)Nc1cc(C(F)(F)F)ccc1-n1cncn1 (centres undefined)	-0.7%	56.2µM*	9.4	8.5%	32.9%	10.5%
CCOc1ccc(NC(=S)NC(=O)c2c(Cl)cnn2CC)c([N+](=O)[O-])c1	?	?	-1.7	?	-15.7%	-10.7%
O=C(CCCCn1c(=O)c2ccccc2n(Cc2cccc(Cl)c2)c1=O)NCc1ccc2c(c1)OCO2	6.1%	1.1%[59 µM]	nt	-3.0%	41.0%	nt
Cc1ccc(NC(=O)Cn2c(=O)n(Cc3ccccc3)c(=O)c3c(C)c(C(=O)N(C)C)sc32)c(C)c1	-17.7%	0.7%[59 µM]	nt	-8.2%	-6.7%	nt
CN1CCN(c2ccc(Cl)cc2NC(=O)c2cc(=O)[nH]c3ccccc23)CC1	-19.5%	-10.6%[12.7 µM]	9.8	5.3%	11.0%	-0.4%
Cc1ccc(-n2nnc(-c3nccs3)n2)cc1	-2.8%	1.9%[59 µM]	-11.1	5.5%	55.6%	22.5%
COc1cccc(NC(=O)CSCn2nnc3c(=O)[nH]c(Cc4ccc(F)cc4)nc32)c1	-3.1%	2.7%[59 µM]	nt	0.7%	39.4%	nt
O=C(NCCCN1CCOCC1)c1ccc2c(c1)N(Cc1ccccc1)C(=O)c1ccccc1S2	-11.1%	-10.4%	-4.0	-20.4%	27.2%	nt
Cc1ccc(C)c(OCC(=O)Nc2cc(C(=O)O)cc(C(=O)O)c2)c1	-23.1%	44.7µM*	-2.8	-6.6%	0.8%	-2.5%
CCOc1ccc(NC(=O)CC2C(=O)N(c3ccccc3)C(=O)N2Cc2cccc(OC)c2)cc1 (centres undefined)	-13.4%	?	nt	-18.7%	12.6%	nt
COc1cc(OC)c2c(-c3ccccc3)cc(=O)oc2c1C(CC(=O)N1CCN(c2ccccc2)CC1)c1ccc(N(C)C)cc1 (centres undefined)	6.31µM*	?	2.6	8.91µM*	?	nt
COc1ccccc1N1CCN(/N=C/c2cccc(OC)c2O)CC1	?	-3.3%	3.1	?	7.6%	?
CNc1nc(-c2ccccc2C)nc2ccccc12	nt	-1.5%[0.501 µM]	nt	nt	nt	nt
O=C1CCCc2[nH]c(-c3ccccc3)nc21	0.0%	nt	-0.6	?	41.9%	?
Cc1cc(C)nc(N(C#N)S(=O)(=O)c2ccc(Br)cc2)n1	nt	-33.2%[59 µM]	nt	?	nt	nt
CC(=O)/C(=N/Nc1ccccc1)Sc1nnc(C(O)c2ccccc2)n1-c1ccccc1 (centres undefined)	-24.1%	44.7µM*	8.1	?	23.5%	-7.1%
CN(C)c1ccc(CNC(=O)CCn2c(=O)c3cccn3c3ccc(F)cc32)cc1	-22.7%	-1.3%[59 µM]	nt	-12.7%	-2.8%	nt

Source: PubChem BioAssay
